Experimental findings from PubChem BioAssay (NCATS) are described below.

Assay [1] concerns the target Phospholipid hydroperoxide glutathione peroxidase GPX4 (Homo sapiens) (UniProt P36969). Briefly: Primary qHTS Assay for Inhibitors of Recombinant Selenoprotein Glutathione Peroxidase 4 (GPX4) (AID 1845192). Further: nearly all actives have a fitted effect of over 65% in size. Further: potency means the concentration at half of the fitted maximal effect. On activity change, negative = inhibition: on the % scale 0 is the no-effect control and ±100 the full control effect. In outline:
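GR-coupled assay: recombinant GPX4 preincubated 30 min with compound at room temperature; final 200 nM GPX4, 1 mM GSH, 0.5 mM cumene hydroperoxide, 0.5 mM NADPH, 100 nM GR, 0.01% BSA, pH 7.5 Tris. NADPH fluorescence (340/450 nm) read at 0 and 15 min.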
For orientation: qHTS replaces the single test concentration by a dilution series.

Assay [2] addresses Luciferin 4-monooxygenase (Photinus pyralis) (UniProt P08659). Description: Primary firefly luciferase (FLuc) qHTS assay for identification of artifact compounds. (AID 1845220). Further: nearly all actives have a fitted effect of over 60% in size. Further: potency means the concentration at half of the fitted maximal effect.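 On activity change, negative = inhibition: plate controls were DMSO vehicle for no effect and no enzyme for full effect.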 In outline: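 Titrated compounds were incubated 15 min at RT, protected from light, with luciferin and ATP at 10 uM; reaction started with 10 nM FLuc, luminescence imaged at 5 min, and concentration-response fitted by Hill equation.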

Assay [3] in a line: Primary fluorescence-based thiol-reactive (MSTI) qHTS assay for identification of artifact compounds. (AID 1845221). Further: nearly all actives have a fitted effect of over 65% in size. Further: potency means the concentration at half of the fitted maximal effect.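 On activity change, negative = thiol reactive: thiol-reactive compounds lower the probe fluorescence signal.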 In outline:
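One-hour, room-temperature, dark incubation of compound with 4 uM MSTI in PBS (pH 7.4, 2% DMSO) precedes a fluorescence read at 525 nm excitation, 598 nm emission; Hill-equation fitting yields concentration-response values.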

Assay [4] in a line: Primary redox qHTS assay for identification of artifact compounds. (AID 1845223). In outline:
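Amplex Red (25 uM) and HRP (250 mU/mL) in HBSS, with compounds for 15 min, then 250 uM DTT for 30 min, room temperature, dark. Fluorescence 525/598 nm read; normalized to DMSO and 10 uM DA3003; Hill fit.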

The nature of assay [5]: Quantitative High-Throughput drug screen in 47 multiple myeloma cell lines against the NCATS MIPE library collection: FR4_PLB cell viability assay (AID 1918924; further: nearly all actives have a fitted effect of over 35% in size; further: potency means the concentration at half of the fitted maximal effect). The method, boiled down: (§1)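 Myeloma cell lines, 500 cells per well, exposed to MIPE 4.0 library compounds for 48 h at 37C, 5% CO2. Viability from ATP by CellTiter-Glo luminescence; normalised to DMSO (100%) and media-only (0%) wells.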

A short description of assay [6]: Quantitative High-Throughput drug screen in 47 multiple myeloma cell lines against the NCATS MIPE library collection: Delta47_JCRB cell viability assay (AID 1918925; further: nearly all actives have a fitted effect of over 45% in size; further: potency means the concentration at half of the fitted maximal effect). In outline:
(§2)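 CellTiter-Glo ATP luminescence gave viability after 48 h compound treatment at 37C of 500 multiple myeloma cells per well. Normalisation used DMSO-only wells as 100% and media-only wells as 0% viability; primary qHTS of approved and investigational drugs.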

Assay [7] can be described thus: Quantitative High-Throughput drug screen in 47 multiple myeloma cell lines against the NCATS MIPE library collection: EJM_DSMZ cell viability assay (AID 1918926; further: nearly all actives have a fitted effect of over 30% in size; further: potency means the concentration at half of the fitted maximal effect). In outline: as §2
Assay [8] in a line: Quantitative High-Throughput drug screen in 47 multiple myeloma cell lines against the NCATS MIPE library collection: AMO1_DSMZ cell viability assay (AID 1918927; further: nearly all actives have a fitted effect of over 30% in size; further: potency means the concentration at half of the fitted maximal effect). In outline:
as §2

Assay [9] is described as follows: Quantitative High-Throughput drug screen in 47 multiple myeloma cell lines against the NCATS MIPE library collection: ARD_JJKsccE7 cell viability assay (AID 1918929; further: potency means the concentration at half of the fitted maximal effect). In outline: as §2
The nature of assay [10]: Quantitative High-Throughput drug screen in 47 multiple myeloma cell lines against the NCATS MIPE library collection: Karpas620_DSMZ cell viability assay (AID 1918959). Further: nearly all actives have a fitted effect of over 30% in size. Further: potency means the concentration at half of the fitted maximal effect. In outline:
as §1

Assay [11] in a line: Quantitative High-Throughput drug screen in 47 multiple myeloma cell lines against the NCATS MIPE library collection: JIM3_ECACC cell viability assay (AID 1918963; further: nearly all actives have a fitted effect of over 35% in size; further: potency means the concentration at half of the fitted maximal effect). The method, boiled down: as §1
Assay [12] can be described thus: Quantitative High-Throughput drug screen in 47 multiple myeloma cell lines against the NCATS MIPE library collection: JIM1_ECACC cell viability assay (AID 1918964; further: potency means the concentration at half of the fitted maximal effect). The method, boiled down:
as §2

Assay [13] is described as follows: Quantitative High-Throughput drug screen in 47 multiple myeloma cell lines against the NCATS MIPE library collection: KMM1_JCRB cell viability assay (AID 1918960). Further: nearly all actives have a fitted effect of over 30% in size. Further: potency means the concentration at half of the fitted maximal effect. The method, boiled down: (§3)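 Myeloma cells at 500 per well in 1536-well format treated with MIPE 4.0 library by pin transfer for 48 h at 37C, 5% CO2. Viability from ATP luminescence (CellTiter-Glo), normalized to DMSO (100%) and media-only (0%) wells.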

The test system of assay [14] is Nanoluciferase (engineered Oplophorus gracilirostris luciferase). Description: Primary Nanoluciferase (NLuc) qHTS assay for identification of artifact compounds. (AID 1845222).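 Further: NLuc secreted into diluted conditioned medium of S16 cells; 0% = DMSO and -100% = no enzyme.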 In outline: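 qHTS format, against NLuc in S16 cell-conditioned medium. Nano-Glo substrate 1:100 was added after 15 min at room temperature. Luminescence was taken after a further 5 min.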

Assay [15] in a line: Quantitative High-Throughput drug screen in 47 multiple myeloma cell lines against the NCATS MIPE library collection: ARP1_JJKsccF8 cell viability assay (AID 1918928; further: nearly all actives have a fitted effect of over 40% in size; further: potency means the concentration at half of the fitted maximal effect). In outline: as §3
Assay [16] is described as follows: Quantitative High-Throughput drug screen in 47 multiple myeloma cell lines against the NCATS MIPE library collection: Karpas417_ECACC cell viability assay (AID 1918961). The settings on record: Karpas417 myeloma viability, CellTiter-Glo ATP luminescence, 48 h; viability (% of DMSO): at 45.8 µM (top of the series). The method, boiled down:
as §1
In general terms: ATP-based viability assays read luminescence as a measure of living cells.

Assay [17] in a line: Quantitative High-Throughput drug screen in 47 multiple myeloma cell lines against the NCATS MIPE library collection: KHM11_PLB cell viability assay (AID 1918962). Further: nearly all actives have a fitted effect of over 35% in size. Further: potency means the concentration at half of the fitted maximal effect. The method, boiled down: as §1
Assay [18] addresses Glutathione peroxidase 1 (Homo sapiens) (UniProt P07203). Briefly: Primary qHTS Assay for Inhibitors of Recombinant Selenoprotein Glutathione Peroxidase 1 (GPX1) (AID 1845191). Further: nearly all actives have a fitted effect of over 65% in size. On activity, negative = inhibition: on the % scale 0 is the no-effect control and ±100 the full control effect. The method, boiled down: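 GR-coupled assay: compounds preincubated 30 min at room temperature with GPX1, then reaction started with CHP; final 10 nM GPX1, 1 mM GSH, 0.5 mM CHP, 0.5 mM NADPH, 100 nM GR, 0.01% BSA, pH 7.5 Tris buffer. NADPH fluorescence (340/450 nm) read at 0 and 15 min.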

Structures are written as SMILES. “And” between values parts separate entries of the source, which are not always exact repeats. Identical values can stand only once. Unmarked numbers belong to inactive results. Inconclusive results are not listed. The source made the active and inactive calls. The call rests on the fitted dose curve; in most records, active means well fitted curve in the direction sought with a large enough effect; inconclusive means small, poorly fitted or top-dose-only effect, or another doubt; inactive means no such curve, though single readings can be large; an effect the other way counts as inactive or inconclusive.

Sequence of Glutathione peroxidase 1 (Homo sapiens) (P07203 whole entry, looked up): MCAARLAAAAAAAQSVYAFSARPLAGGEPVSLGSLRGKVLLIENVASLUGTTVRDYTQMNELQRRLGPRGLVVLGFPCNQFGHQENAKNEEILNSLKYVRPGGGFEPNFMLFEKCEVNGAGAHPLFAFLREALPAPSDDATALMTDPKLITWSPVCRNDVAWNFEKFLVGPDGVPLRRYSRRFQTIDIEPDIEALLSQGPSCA
Sequence of Phospholipid hydroperoxide glutathione peroxidase GPX4 (Homo sapiens) (P36969 whole entry, looked up): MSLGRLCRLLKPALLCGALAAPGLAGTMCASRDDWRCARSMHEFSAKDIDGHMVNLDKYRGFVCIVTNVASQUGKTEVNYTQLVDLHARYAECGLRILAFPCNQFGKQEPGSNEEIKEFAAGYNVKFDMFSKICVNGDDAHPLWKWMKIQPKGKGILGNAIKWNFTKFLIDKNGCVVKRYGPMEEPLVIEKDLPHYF

Consider `O=C(O)c1cccc(-c2noc(-c3ccccc3F)n2)c1`, for which the Potency entry in [1], in assay [3], in [5], in assay [6], in assay [7] and in assay [8] was “inactive” in each case. Besides, the Potency result in assay [10], in assay [11] and in assay [12] was “inactive” throughout. For the same compound, the Potency is 0.0067 µM (active) in assay [2] and 14.8 µM (active) in assay [9]. The outcome in [4] was inactive.

In the case of `CCCOc1ccc2nc(NC(=O)OC)[nH]c2c1`, the Potency entry in [1] and in assay [5] was “inactive” throughout. Also, the Potency in assay [6] was 0.0118 µM (active); in assay [8], 0.001 µM (active); in assay [9], 0.001 µM (active).

On to `Clc1ccc(C(Cn2ccnc2)OCc2ccc(Sc3ccccc3)cc2)c(Cl)c1` (stereo unspecified), for which the Potency entry in [1] was “inactive”. Also, the Potency in [8] is 20.9 µM (active); in assay [9], 26.4 µM (active); in [10] it was 18.7 µM (active); in [13], 20.9 µM (active); in assay [12] it was 20.9 µM (active).

`N[C@@H](Cc1cc(I)c(Oc2cc(I)c(O)c(I)c2)c(I)c1)C(=O)O`: the Potency entry in [1], in [2], in assay [5], in assay [7], in [8] and in [15] was “inactive” each time. The Potency result in assay [9], in assay [13] and in assay [16] was “inactive” throughout. The Potency in [3] was 0.736 µM (active); in [12], 0.0053 µM (active). Also, the call in assay [14] and in assay [4] was inactive.

Regarding `CCc1nc(N)nc(N)c1-c1ccc(Cl)cc1`, the Potency result in [6], in assay [7], in [10] and in assay [12] was “inactive” each time. The Potency was 1.48 µM (active) in [8] and 2.35 µM (active) in assay [11].

On to `COC(=O)C1=C(C)NC(C)=C(C(=O)OC(C)C)C1c1cccc2nonc12` (stereo unspecified), for which, in assay [6], the Potency was 2.96 µM (active). Further, the Potency result in assay [7], in [8], in assay [15], in assay [9], in assay [10] and in assay [16] was “inactive” in each case. Further, the Potency entry in assay [12] is “inactive”.

On to `COc1cc2nc(N3CCN(C(=O)C4CCCO4)CC3)nc(N)c2cc1OC` (stereo unspecified), for which the Potency result in [1], in [6], in assay [7], in assay [10] and in [17] was “inactive” in each case.

As to `Cc1cc(=O)c2c(O)c3c(O)cc(=O)c4c3c3c(cc(O)c1c23)C(C)(C)C=4O`, the Potency in [5] was 13.2 µM (active); in assay [6] it was 0.372 µM (active); in [7], 14.8 µM (active); in [8], 5.26 µM (active); in [15] it was 2.96 µM (active); in [9], 3.32 µM (active). The figures for the Potency in [10], in assay [11] and in assay [12] were 14.8 µM (active), 0.235 µM (active) and 5.9 µM (active), respectively.

As to `CCN(CCO)CCCC(C)Nc1ccnc2cc(Cl)ccc12` (stereo unspecified), the activity change, negative = inhibition in assay [1] was -25.1% [at 4.52 µM] and 2.25% [at 4.52 µM]; in assay [2] it was -0.741% [at 6.45 µM]. Moreover, the activity change, negative = thiol reactive in assay [3] was -3.32% [at 6.41 µM]. In assay [14], the activity, negative = inhibition is -2.86% [at 6.45 µM]. Besides, the redox activity (% of DA3003) in assay [4] is -6.64% [at 6.41 µM]. For the same compound, the Potency result in assay [5], in [6], in assay [7], in [15], in [10] and in assay [12] was “inactive” each time.

Take `Nc1nc(Cl)nc2c1ncn2[C@H]1C[C@H](O)[C@@H](CO)O1`: the Potency in assay [5] is 3.72 µM (active); in [6], 0.235 µM (active); in [8], 0.187 µM (active); in assay [17], 1.05 µM (active); in [11], 0.526 µM (active); in assay [12], 2.35 µM (active).

Turning to `CC1(C)CCC(C)(C)c2cc(NC(=O)c3ccc(C(=O)O)cc3)ccc21`, the Potency in [1] was 10 µM (active); in assay [6] it was 16.6 µM (active); in [9], 13.2 µM (active). Besides, the Potency result in assay [5], in assay [15] and in [12] was “inactive” throughout.

Turning to `Cc1ccc(C(=O)c2cc(O)c(O)c([N+](=O)[O-])c2)cc1`, the Potency entry in assay [18] and in [15] was “inactive” each time. Further, the Potency in assay [6] was 26.4 µM (active); in assay [9] it was 20.9 µM (active).

For `COc1cc2c(N3CCN(C(=O)Nc4ccc(OC(C)C)cc4)CC3)ncnc2cc1OCCCN1CCCCC1`, the Potency entry in [2], in [3], in [8], in [9], in [10] and in assay [13] was “inactive” throughout. Moreover, the compound was classed as inactive in assay [14] and in assay [4]. In assay [6], the Potency is 8.33 µM (active).

Turning to `C=CCc1cc(OC)c(O)c(C(=O)NCCO)c1`, the Potency entry in [5], in assay [6], in [7], in assay [8], in assay [10] and in [13] was “inactive” each time. Also, in [16], the Potency entry is “inactive”.

For the compound `Cn1c(NCCN(CCO)CCCc2ccc([N+](=O)[O-])cc2)cc(=O)n(C)c1=O`, the Potency result in assay [18], in [7] and in [15] was “inactive” in each case. For the same compound, the Potency in assay [8] is 18.7 µM (active).

As to `CCC[C@@H]1C[C@@H](C(=O)N[C@@H]([C@H]2O[C@H](SC)[C@H](O)[C@@H](O)[C@H]2O)[C@@H](C)O)N(C)C1`, the Potency result in assay [1], in [5], in [8], in [15], in [9] and in [13] was “inactive” throughout. The Potency result in assay [16] and in assay [11] was “inactive” each time. Also, the Potency in assay [7] was 3.32 µM (active).

Turning to `C[C@]12CCC(=O)C=C1CC[C@@H]1[C@H]2[C@@H](O)C[C@@]2(C)[C@H]1CC[C@]2(O)C(=O)CO`, the Potency entry in assay [5], in assay [7], in assay [8], in assay [10] and in assay [12] was “inactive” throughout. Moreover, in [9], the Potency was 0.0118 µM (active).
